In PubChem BioAssay AID434964 (The Scripps Research Institute Molecular Screening Center, 2010):
Some of the results follow. The source made the active and inactive calls.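 The calls were made as follows: active = average activation exceeds primary screen hit cutoff (cut at about 21% in these data); inactive = the rest.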

Target: Vasopressin V1a receptor (Homo sapiens) (UniProt P37288)
Assay: V1a receptor agonists, calcium signal, confirmation, Fluo-8 calcium fluorescence, CHO-V1R cells (AID 434964);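 also: peak over basal fluorescence ratio during a 100 s FLIPR read; 0% = DMSO only wells and 100% = 3 nM vasopressin wells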
Conditions: agonist, at 3 µM, stronger effect = higher value

Chain of Vasopressin V1a receptor (Homo sapiens) (P37288 whole entry, looked up): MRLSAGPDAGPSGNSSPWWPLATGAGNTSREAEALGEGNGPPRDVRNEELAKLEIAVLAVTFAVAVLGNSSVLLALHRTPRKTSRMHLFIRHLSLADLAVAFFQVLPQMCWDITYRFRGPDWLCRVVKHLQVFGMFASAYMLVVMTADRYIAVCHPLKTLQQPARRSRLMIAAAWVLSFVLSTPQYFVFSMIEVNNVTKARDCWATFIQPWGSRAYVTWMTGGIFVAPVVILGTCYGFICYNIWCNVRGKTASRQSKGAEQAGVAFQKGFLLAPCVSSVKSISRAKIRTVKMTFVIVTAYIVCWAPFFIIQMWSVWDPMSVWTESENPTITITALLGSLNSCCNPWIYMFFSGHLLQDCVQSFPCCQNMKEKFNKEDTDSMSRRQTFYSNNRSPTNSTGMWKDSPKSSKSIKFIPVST

activation, active:
Cc1cc(C)c(/C=C2\C(=O)Nc3ccccc32)[nH]1 40.5%
O=c1c2cc(Br)ccc2nc(-c2cccc(Cl)c2)n1O 31.8%
CCN(CC)c1ccc2cc(C(N)=O)/c(=N\NC(=O)c3ccncc3)oc2c1 21.7%

activation, inactive:
Fc1cccc(Cl)c1COc1ccc(-c2nnco2)cc1 2.1%
CC1(C)S[C@@H]2[C@H](N=CN3CCCCCC3)C(=O)N2[C@H]1C(=O)O 0.2%
O=C(c1ccccc1)c1ccc(OCC(O)CN2CCCC2)cc1 (stereo not drawn) -0.08%
CCN(CC)c1ccc(/C=N/NC(=O)c2cnccn2)c(O)c1 10.5%
O=C(CN1CCN(c2cccc(Cl)c2)CC1)Nc1ccc(S(=O)(=O)N2CCOCC2)cc1 3.06%
